Compound activity (PubChem)
DRD3 antagonist: D3 dopamine receptor (human) antagonism | D3R cells, DiscoveRx beta-arrestin luminescence, antagonist mode; active compounds read low | max response, negative = inhibition, % | 2.5% of 360,000 active | AID 652054; in the data active = max response below about -50%; inconclusive = no clear call, values can overlap the other calls; also: % is scaled to controls: 0 for no effect and ±100 for the full control effect
Target sequence (P35462 whole entry, looked up): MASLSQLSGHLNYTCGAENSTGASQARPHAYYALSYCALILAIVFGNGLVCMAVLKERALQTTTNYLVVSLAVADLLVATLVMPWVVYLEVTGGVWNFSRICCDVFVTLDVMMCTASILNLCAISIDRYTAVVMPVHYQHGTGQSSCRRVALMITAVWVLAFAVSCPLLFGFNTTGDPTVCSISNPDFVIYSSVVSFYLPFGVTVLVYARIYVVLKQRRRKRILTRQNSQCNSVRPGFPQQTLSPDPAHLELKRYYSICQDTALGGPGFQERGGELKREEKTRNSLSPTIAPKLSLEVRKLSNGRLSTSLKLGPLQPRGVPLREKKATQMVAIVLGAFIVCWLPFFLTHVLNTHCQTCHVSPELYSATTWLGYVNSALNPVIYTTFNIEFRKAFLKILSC
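Cells plated overnight at 1500 cells/well, then exposed to library compounds with dopamine controls for 90 minutes at 37 degrees C. DiscoveRx reagent added for 30–60 minutes at room temperature; luminescence read, quantitative HTS format.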
KB-3-1 cytotox: KB-3-1 parental cell cytotoxicity; Potency, µM (doses to about 46.1 µM), actives largely listed as cytotoxic; KB-3-1 viability, CellTiter-Glo ATP luminescence, 72 h; 1.4% of 400,000 active; also: potency is read from the fitted curve at half-maximal effect; % is scaled to controls: 0 for no effect and ±100 for the full control effect; nearly all actives have a fitted effect of over 60% in size
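Cells are dispensed, compounds pinned in, plates held at 37 °C for 72 h, then CellTiter-Glo is added and luminescence read after 10 minutes. Cell line: parental KB-3-1 in phenol-red-free DMEM, 10% FBS.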
MCF10A rerep: induces DNA re-replication in MCF 10a normal breast cells; Potency, µM (titrated, usually from 46.1 µM), for the others: top-dose activity, positive = re-replication, actives largely listed as activators; MCF 10A DNA re-replication, Hoechst nuclear intensity, 48 h; 2.9% of 350,000 active; also: potency is read from the fitted curve at half-maximal effect; % of control where 0% means no effect; nearly all actives have a fitted effect of over 50% in size
KB-V1 cytotox: KB-V1 MDR subline cytotoxicity. KB-V1 MDR cells viability, CellTiter-Glo, 72 h. Potency, µM (top dose mostly 46.1 µM), most hits filed as cytotoxic. 3.4% of 400,000 active; also: potency is read from the fitted curve at half-maximal effect; % is scaled to controls: 0 for no effect and ±100 for the full control effect; nearly all actives have a fitted effect of over 60% in size
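qHTS viability screen in drug-selected KB-V1 MDR cells: 72 h compound treatment at 37 degrees C, ATP luminescence end point.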
DRD3 agonist: D3 dopamine receptor (human) agonism; D3R DiscoveRx beta-arrestin cells, luminescence, 90 min; max activation, %; AID 652048; P35462; 0.58% of 410,000 active; in the data active = max activation above about 30%; also: 0% is about no effect
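Agonist mode: compounds and dopamine controls were applied to plated cells for 90 min at 37 degrees C after an overnight attachment at 1500 cells/well. Luminescent read-out followed 30 - 60 minutes at room temperature with DiscoveRx detection reagent.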
SW480 rerep: inducers of DNA re-replication in SW480 colon cancer cells; Potency, µM (doses to about 46.1 µM), without a hit: at the highest dose re-replication activation, most hits filed as activators; SW480 DNA re-replication, Hoechst DNA content imaging, 48 h; 1.8% of 340,000 active; also: potency is read from the fitted curve at half-maximal effect; % of control where 0% means no effect; nearly all actives have a fitted effect of over 55% in size
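Image-based DNA-content assay: after two days of treatment, nuclei were labelled with the DNA dye Hoechst and imaged, and hits were compounds raising the count of nuclei showing high fluorescence intensity.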
An asterisk follows results filed as active; i = inactive; u = inconclusive; x = not tested or not shown; ! = not active in a repeat; [ ] = another dose, or the depositor's remark. Sampled rows, rich in hits. Any-hit rate of the full collection: about 8.9%. Unless noted, calls follow the shape of the dose curve; as a rule, active = well fitted curve in the direction sought with a large enough effect; inconclusive = small, poorly fitted or top-dose-only effect, or another doubt; inactive = no such curve, though single readings can be large; an effect the other way counts as inactive or inconclusive.

SMILES	DRD3 antagonist	KB-3-1 cytotox	MCF10A rerep	KB-V1 cytotox	DRD3 agonist	SW480 rerep
Cc1ccc(Cn2c(=N)c(C(=O)NCC3CCCO3)cc3c(=O)n4ccccc4nc32)cc1 (centres undefined)	3.2	i	3.26µM*	i	-6.1	18.4µM*
O=C1c2c(Br)c(Br)c(Br)c(Br)c2C(=O)N1c1ccccn1	-14.4	i	0.651µM*	i	-14.3	-21.9%
CC(C)NCCCCOc1ccc(Br)cc1Cl	-70.8*	i	21.6%	i	-1.9	14.3%
O=C(c1cccc(COCC(F)(F)C(F)F)c1)N1CCN(c2ccccc2)CC1	-4.0	i	1.3%	14.6µM*	15.1	0.0%
Cc1cc(NC(=O)Nc2ccc(F)c(Cl)c2)no1	31.9	i	11.5%	i	-12.5	-1.4%
CCC1(C)N=C(c2ccc3c(c2)OCO3)CC(c2ccccc2O)N1 (centres undefined)	17.3	i	7.31µM*	i	1.5	14.6µM*
COc1cccc(CNc2nc(NCc3ccccc3)nc3ccsc23)c1	9.9	u	x	9.2µM*	-4.0	x
COc1cccc(CNc2nc3cc(-c4ccccc4)sc3c(=O)n2C)c1	13.4	7.31µM*	x	2.31µM*	10.2	x
CCCN(CCC)CCCOC(=O)c1ccc(Cl)cc1Cl	-69.4*	i	-0.2%	i	-30.0	0.8%
Cc1ccccc1CSCC(=O)c1c(N)n(C)c(=O)n(C)c1=O	u	i	25.1%	i	1.9	-9.5%
COc1ccc2c(c1)CC(N1CCN(C)CC1)c1cc(OC)ccc1S2 (centres undefined)	-94.3*	u	u	u	-12.3	u
Cc1ccc(CNc2ccc(-c3nc(C(C)C)no3)cc2[N+](=O)[O-])cc1	x	i	x	i	2.4	x
Cc1ccc(S(=O)(=O)N(CC(=O)NCc2ccco2)Cc2ccccc2F)cc1	-3.3	i	-1.3%	8.2µM*	-1.6	-25.7%
CCCC1S/C(=N/N=C/c2ccco2)NC1=O (centres undefined)	8.7	i	5.0%	i	-6.6	-13.9%
Cc1cccc(Oc2ccccc2NC(=O)CSCC(=O)Nc2cc(C)on2)c1	5.4	u	18.6%	7.31µM*	16.2	-2.7%
Cc1cc(C)c(NC(=O)CN2C(=O)CCSc3ccc(S(=O)(=O)N4CCCC4)cc32)c(C)c1	x	x	x	x	-3.8	x
CN1CC(=O)N(CC(=O)Nc2cccc(C#N)c2)c2ccccc2C1=O	x	i	x	i	8.7	x
O=C(Nc1cccc([N+](=O)[O-])c1)c1[nH]ncc1Cl	-23.4	i	3.4%	23.1µM*	-4.6	19.8%
c1ccc(N2CCN(c3c4c(nc5ncnn35)CCC4)CC2)cc1	19.4	i	2.2%	2.91µM*	11.7	-11.5%
COc1ccc(NC(=O)C(=O)NCC(c2ccc3c(c2)OCO3)N2CCN(C)CC2)cc1 (centres undefined)	x	i	x	i	4.0	x
COc1cccc(/C=C/c2nc3ccccc3nc2/C=C/c2cccc(OC)c2OC)c1OC	x	u	x	i	x	x
CC(CN1c2ccccc2Sc2cccnc21)N(C)C (centres undefined)	x	x	x	x	-17.4	x
CC(C)(C)c1cc(CCC(=O)NN)cc(C(C)(C)C)c1O	2.4	i	0.5%	i	4.1	1.6%
Cc1cc(CC(C)CC(C)(C)C)n(O)c(=O)c1 (stereo not drawn) (tested in a mixture with another compound)	x	x	x	x	8.0	x
COc1cccc(CNC(=O)c2c3c(nc4ccccc24)C(=O)N(C2CCCCC2)C3)c1	x	i	x	i	4.8	x
SMILES	DRD3 antagonist	KB-3-1 cytotox	MCF10A rerep	KB-V1 cytotox	DRD3 agonist	SW480 rerep
Nc1nc(CCl)nc(Nc2ccc3ccccc3c2)n1	-11.1	u	u	23.1µM*	-23.4	18.8%
CNc1ncnc2c1ncn2[C@H]1CN(Cc2cccs2)C[C@@H](CO)O1	0.0	i	x	i	6.3	x
Clc1cccc(-c2nnc(-c3ccccc3)o2)c1	20.0	u	16.4µM*	u	-2.5	-0.4%
CCOc1cccc2sc(NC(=O)CS(=O)(=O)c3ccc(C)cc3)nc12	x	i	x	i	-7.7	x
COC(C(=O)C(O)C(C)O)C1Cc2cc3cc(OC4CC(OC5CC(O)C(O)C(C)O5)C(O)C(C)O4)c(C)c(O)c3c(O)c2C(=O)C1OC1CC(OC2CC(OC3CC(O)C(OC)C(C)O3)C(O)C(C)O2)C(O)C(C)O1 (centres undefined)	22.5	0.184µM*	-10.5%	i	-11.4	-9.5%
COc1ccc(-n2nnnc2SCC(=O)NCCc2ccc(OC)c(OC)c2)cc1	-18.6	i	-7.0%	8.2µM*	14.2	13.2%
O=C(CCl)NC(Cc1ccccc1)c1ccccc1 (centres undefined)	0.3	u	u	u	-2.6	16.4µM*
O=C(CSc1nc(-c2ccccc2)cc(C(F)(F)F)n1)NCc1cccs1	-1.7	i	6.51µM*	i	2.7	1.8%
CC1(c2nnnn2C2CCCCC2)CCC(=O)N1Cc1ccc2c(c1)OCO2 (centres undefined)	-11.1	i	x	i	2.2	x
Cc1ccsc1C(=O)Nc1ccc2c(c1)OCCO2	-7.2	u	15.8%	20.6µM*	-1.2	-1.0%
C[C@@H](CNC1CCCCC1)OC(=O)c1ccccc1	x	x	0.0%[20.6 µM]	x	x	0.8%[20.6 µM]
CCOc1ccc2nc(NC(=O)C3CCCO3)sc2c1 (centres undefined)	2.9	i	-3.7%	i	0.3	-3.9%
O=C(NCCN1CCOCC1)c1cc2c(=O)n3ccccc3nc2n1Cc1ccccc1	19.0	i	16.4µM*	i	21.7	20.6µM*
CC(C)(C)c1ccc(-c2nc(SCCCOc3ccccc3)n3[nH]c(=O)cc3n2)cc1	x	x	x	x	13.6	x
CC(=O)CC1(O)C(=O)N(CN2CCN(c3ccccc3)CC2)c2ccccc21 (centres undefined)	-58.1*	i	8.4%	i	-23.5	-3.7%
CCC(=O)C1=C(c2cccc([N+](=O)[O-])c2)N(C(=O)CC)n2c(nnc2-c2ccccc2)S1	x	x	x	x	-4.0	x
CCOc1ccc(C(C)NC(=O)C2CCN(S(=O)(=O)c3ccc(OC)cc3)CC2)cc1OCC (centres undefined)	21.5	i	0.8%	20.6µM*	0.0	4.2%
CSc1nc(N(C)NC(=O)c2ccccc2)c2ccccc2n1	-15.6	1.03µM*	1.64µM*	1.16µM*	-4.8	u
CCOc1ccc(N(C(=O)c2ccccc2F)S(=O)(=O)c2ccc3c(c2)n(C)c(=O)n3C)cc1	x	i	x	i	-30.1	x
Cc1nc(N2CCN(Cc3ccc4c(c3)OCO4)CC2)c2cc(-c3ccccc3)sc2n1	5.4	u	30.1%	i	-25.4	u
